Measurements reported in PubChem BioAssay (EPA / NIEHS).
Calls of active or inactive are those of the source. Rule for the calls: active = hit-call score of the fitted dose curve at least 0.9, where 1 is the maximum; inactive = score below 0.9.

Legend:
[1] = BSK_hDFCGF_SRB: Viability Assessment in the BioMAP Diversity Plus: hDFCGF Assay (AID 2283061); details: primary human foreskin fibroblasts;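 note: cells exposed to compound for 24 h before the read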
Method in brief: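 Primary human foreskin fibroblasts; 24 h post-dose; fixed 10% TCA, stained 0.1% SRB, A560 read; total protein as overt cytotoxicity measure; curves fit bidirectionally vs DMSO control.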

[2] = read-out: TIMP metallopeptidase inhibitor 1 (TIMP1), TIMP1 (gene 7076); assay: BSK_hDFCGF_TIMP1: BioMAP Diversity Plus: hDFCGF Assay for TIMP metallopeptidase inhibitor 1 (TIMP1) Biomarker Activity (AID 2283062); details: primary human foreskin fibroblasts; actives raise or lower the signal
Method in brief: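 ELISA readout of TIMP-1 from human dermal foreskin fibroblast cultures 24 h post-dosing. Curves were fitted in both directions against DMSO baseline, with SRB total-protein staining in parallel cultures as a cytotoxicity check.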

[3] = read-out: Monokine induced gamma interferon (MIG), CXCL9 (gene 4283); assay: BSK_hDFCGF_MIG: BioMAP Diversity Plus: hDFCGF Assay for Monokine induced gamma interferon (MIG) Biomarker Activity (AID 2283063); details: primary human foreskin fibroblasts; actives raise or lower the signal
Method in brief: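 Fibroblasts (human foreskin, primary) dosed, 24 h, MIG by ELISA; fit bidirectional vs DMSO.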

[4] = read-out: Matrix Metallopeptidase 1 (MMP1), MMP1 (gene 4312); assay: BSK_hDFCGF_MMP1: BioMAP Diversity Plus: hDFCGF Assay for Matrix Metallopeptidase 1 (MMP1) Biomarker Activity (AID 2283064); details: primary human foreskin fibroblasts; actives raise or lower the signal
Method in brief: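 MMP1 levels quantified by ELISA 24 h after dosing human dermal fibroblast cultures, with parallel SRB total-protein staining for overt cytotoxicity. Data fitted in both directions against DMSO baseline.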

[5] = read-out: Vascular cell adhesion molecule 1 (VCAM1), VCAM1 (gene 7412); assay: BSK_hDFCGF_VCAM1: BioMAP Diversity Plus: hDFCGF Assay for Vascular cell adhesion molecule 1 (VCAM1) Biomarker Activity (AID 2283065); details: primary human foreskin fibroblasts; actives raise or lower the signal;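 for AC50: VCAM-1 protein level quantified by ELISA after 24 h chemical exposure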
Method in brief: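 ELISA read-out of VCAM-1 on human skin fibroblasts, 24 h post-dose; gain or loss of signal fitted bidirectionally against DMSO baseline.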

[6] = read-out: Plasminogen activator inhibitor-1 (PAI1), SERPINE1 (gene 5054); assay: BSK_hDFCGF_PAI1: BioMAP Diversity Plus: hDFCGF Assay for Plasminogen activator inhibitor-1 (PAI1) Biomarker Activity (AID 2283066); details: primary human foreskin fibroblasts; actives raise or lower the signal
Method in brief: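 Human skin fibroblast cultures receive chemical for 24 h before PAI-1 is measured by ELISA; signal changes are fitted bidirectionally against DMSO-treated wells.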

[7] = read-out: Intercellular Adhesion Molecule 1 (ICAM1), ICAM1 (gene 3383); assay: BSK_KF3CT_ICAM1: BioMAP Diversity Plus: KF3CT Assay for Intercellular Adhesion Molecule 1 (ICAM1) Biomarker Activity (AID 2283067); details: primary human keratinocytes with fibroblasts; actives raise or lower the signal
Method in brief: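 ELISA readout of ICAM-1; KF3CT human skin co-culture (keratinocytes + foreskin fibroblasts), 24 h post-dose; gain/loss fit vs DMSO baseline.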

[8] = read-out: Interferon-gamma inducible Protein 10 (IP10), CXCL10 (gene 3627); assay: BSK_KF3CT_IP10: BioMAP Diversity Plus: KF3CT Assay for Interferon-gamma inducible Protein 10 (IP10) Biomarker Activity (AID 2283068); details: primary human keratinocytes with fibroblasts; actives raise or lower the signal
Method in brief: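 ELISA read-out of IP-10 after 24 h chemical dosing of human skin primary co-culture (keratinocytes, foreskin fibroblasts). Gain or loss of signal relative to DMSO, bidirectional curve fit.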

[9] = BSK_KF3CT_SRB: Viability Assessment in the BioMAP Diversity Plus: KF3CT Assay (AID 2283069); details: primary human keratinocytes with fibroblasts;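 note: total protein by sulforhodamine B staining as a cytotoxicity measure; read 24 h after compound addition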
Method in brief: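 Cytotoxicity was gauged by SRB staining (0.1% SRB, 10% TCA fixation, 560 nm) of parallel cultures at 24 h. The cells were primary human skin keratinocytes co-cultured with fibroblasts, and activity was fitted in both directions against DMSO.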

[10] = read-out: Interleukin-1 alpha (IL1a), IL1A (gene 3552); assay: BSK_KF3CT_IL1a: BioMAP Diversity Plus: KF3CT Assay for Interleukin-1 alpha (IL1a) Biomarker Activity (AID 2283070); details: primary human keratinocytes with fibroblasts; actives raise or lower the signal
Method in brief: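 IL-1a was detected by ELISA 24 h after chemical treatment of a co-culture of human skin keratinocytes and foreskin fibroblasts. Gain or loss of signal was fitted against the DMSO baseline.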

[11] = read-out: TIMP metallopeptidase inhibitor 2 (TIMP2), TIMP2 (gene 7077); assay: BSK_KF3CT_TIMP2: BioMAP Diversity Plus: KF3CT Assay for TIMP metallopeptidase inhibitor 2 (TIMP2) Biomarker Activity (AID 2283071); details: primary human keratinocytes with fibroblasts; actives raise or lower the signal
Method in brief: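 Measurements come from ELISA detection of TIMP-2 at 24 hours in a dosed human keratinocyte and foreskin fibroblast co-culture. DMSO serves as negative control and baseline.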

[12] = read-out: Transforming growth factor beta 1 (TGFb1), TGFB1 (gene 7040); assay: BSK_KF3CT_TGFb1: BioMAP Diversity Plus: KF3CT Assay for Transforming growth factor beta 1 (TGFb1) Biomarker Activity (AID 2283072); details: primary human keratinocytes with fibroblasts; actives raise or lower the signal
Method in brief: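 TGF-b1 ELISA on a 24 h dosed co-culture of human keratinocytes and foreskin fibroblasts; cytotoxicity tracked in parallel cultures by SRB staining.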

[13] = read-out: C-C motif chemokine 2 (Homo sapiens) (UniProt P13500); assay: BSK_KF3CT_MCP1: BioMAP Diversity Plus: KF3CT Assay for Monocyte Chemoattractant Protein 1 (MCP1/CCL2) Biomarker Activity (AID 2283073); details: primary human keratinocytes with fibroblasts; actives raise or lower the signal
Method in brief: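 KF3CT skin co-culture (keratinocytes/foreskin fibroblasts), 24 h post-dose; MCP-1 by ELISA; gain/loss of signal fit bidirectionally vs DMSO baseline.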

[14] = read-out: Matrix Metallopeptidase 9 (MMP9), MMP9 (gene 4318); assay: BSK_KF3CT_MMP9: BioMAP Diversity Plus: KF3CT Assay for Matrix Metallopeptidase 9 (MMP9) Biomarker Activity (AID 2283074); details: primary human keratinocytes with fibroblasts; actives raise or lower the signal;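 for AC50: MMP9 protein level quantified by ELISA in the co-culture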
Method in brief: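 MMP-9 quantified by ELISA after 24 h chemical treatment of primary human skin keratinocyte/fibroblast co-cultures; gain or loss fitted against DMSO, with parallel SRB staining (0.1% SRB, 560 nm) for overt cytotoxicity.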

[15] = read-out: urokinase plasminogen activator (uPA), PLAU (gene 5328); assay: BSK_KF3CT_uPA: BioMAP Diversity Plus: KF3CT Assay for urokinase plasminogen activator (uPA) Biomarker Activity (AID 2283075); details: primary human keratinocytes with fibroblasts; actives raise or lower the signal
Method in brief: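 ELISA read-out of uPA 24 h after dosing human skin keratinocytes co-cultured with foreskin fibroblasts. Signal change fitted both ways relative to DMSO; sulforhodamine B on parallel cultures marks overt cytotoxicity.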

[16] = read-out: CD40, CD40 (gene 958); assay: BSK_LPS_CD40: BioMAP Diversity Plus: LPS Assay for CD40 Biomarker Activity (AID 2283076); details: primary human HUVEC with PBMC; actives raise or lower the signal
Method in brief: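 ELISA readout of CD40 in HUVEC/PBMC co-culture (BSK_LPS system), 24 h post-dosing; bidirectional curve fit, DMSO baseline; parallel SRB total-protein staining for cytotoxicity.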

[17] = read-out: E-selectin (Homo sapiens) (UniProt P16581); assay: BSK_LPS_Eselectin: BioMAP Diversity Plus: LPS Assay for Eselectin Biomarker Activity (AID 2283077); details: primary human HUVEC with PBMC; actives raise or lower the signal
Method in brief: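 ELISA readout of E-selectin, 24 h post-dose, HUVEC + PBMC co-culture (LPS system). Gain or loss of signal vs DMSO baseline, bidirectional fit.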

[18] = BSK_LPS_SRB: Viability Assessment in the BioMAP Diversity Plus: LPS Assay (AID 2283079); details: primary human HUVEC with PBMC;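 note: total protein by sulforhodamine B absorbance as a cytotoxicity measure; measured one day after compound addition; fitted in both directions against DMSO so loss or gain of signal counts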
Method in brief: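 HUVEC + PBMC co-culture, LPS-stimulated; compound 24 h. 10% TCA fix, 0.1% SRB stain, A560. Bidirectional fit vs DMSO.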

[19] = read-out: Interleukin-1 alpha (IL1a), IL1A (gene 3552); assay: BSK_LPS_IL1a: BioMAP Diversity Plus: LPS Assay for Interleukin-1 alpha (IL1a) Biomarker Activity (AID 2283080); details: primary human HUVEC with PBMC; actives raise or lower the signal
Method in brief: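 HUVEC/PBMC co-culture, LPS system; 24 h after dosing; IL-1a by ELISA; gain or loss of signal fitted bidirectionally vs DMSO baseline.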

[20] = read-out: Interleukin-8 (IL8), CXCL8 (gene 3576); assay: BSK_LPS_IL8: BioMAP Diversity Plus: LPS Assay for Interleukin-8 (IL8) Biomarker Activity (AID 2283078); details: primary human HUVEC with PBMC; actives raise or lower the signal
Method in brief: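 HUVEC + PBMC co-culture, LPS-activated; test chemicals dosed, IL-8 read by ELISA at 24 h. Bidirectional curve fit vs DMSO baseline (gain or loss of signal).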

Measured: AC50

E-selectin (Homo sapiens), sequence (P16581 whole entry, looked up): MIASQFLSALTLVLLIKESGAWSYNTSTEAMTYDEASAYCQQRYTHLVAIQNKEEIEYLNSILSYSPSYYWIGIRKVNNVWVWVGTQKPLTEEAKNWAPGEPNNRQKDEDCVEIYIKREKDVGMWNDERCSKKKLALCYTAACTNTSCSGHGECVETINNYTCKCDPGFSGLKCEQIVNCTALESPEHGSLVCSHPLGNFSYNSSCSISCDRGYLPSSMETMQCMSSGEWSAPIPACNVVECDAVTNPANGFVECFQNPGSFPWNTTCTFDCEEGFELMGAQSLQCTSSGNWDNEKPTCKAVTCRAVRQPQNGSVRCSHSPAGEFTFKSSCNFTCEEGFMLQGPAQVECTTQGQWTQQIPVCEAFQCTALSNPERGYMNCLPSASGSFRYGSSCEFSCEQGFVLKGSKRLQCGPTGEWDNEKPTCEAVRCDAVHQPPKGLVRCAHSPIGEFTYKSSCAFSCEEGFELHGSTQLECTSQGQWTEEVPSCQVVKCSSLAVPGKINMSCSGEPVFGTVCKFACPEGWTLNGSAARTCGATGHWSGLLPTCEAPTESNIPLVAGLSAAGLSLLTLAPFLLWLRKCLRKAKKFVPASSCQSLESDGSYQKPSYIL

CCCCCCCCCCCC[N+](C)(C)C
inactive: [2] | [7]
active: [1] 18.4 µM | [3] 30.6 µM | [4] 4.94 µM | [5] 15.4 µM | [6] 20 µM | [8] 36 µM | [9] 33.9 µM | [10] 32.5 µM | [11] 27.8 µM | [12] 26.6 µM | [13] 29.7 µM | [14] 30.7 µM | [15] 34 µM | [16] 16.9 µM | [17] 20.3 µM | [18] 25.7 µM | [19] 16.6 µM

CN(C)c1ccc(C(=C2C=CC(=[N+](C)C)C=C2)c2ccc(N(C)C)cc2)cc1
active: [1] 2 µM | [2] 1.95 µM | [3] 5.26 µM | [4] 5.45 µM | [5] 3.25 µM | [6] 1.54 µM | [7] 10.8 µM | [8] 8.28 µM | [9] 5.24 µM | [10] 2.54 µM | [11] 1.29 µM | [12] 0.595 µM | [13] 3.97 µM | [14] 1.33 µM | [15] 2.85 µM | [16] 0.438 µM | [17] 0.355 µM | [18] 7.67 µM

CCO[Si](CCCNC(N)=O)(OCC)OCC
not listed: [11] | [18] | [19] | [20]
inactive: all other assays above

c1ccc(C[n+]2cccc3ccccc32)cc1
not listed: [16] | [19]
inactive: all other assays above

CCCCCCCCN(C)CCCCCCCC
not listed: [18] | [19]
inactive: all other assays above
